# The list is not random: actives were taken first. Their share in the collection is about 3.7%.
# Vc quorum ag = inducers of Vibrio cholerae quorum light production without autoinducers, primary screen, BH1578 luxS cqsA deficient, single point. V. cholerae BH1578 lux reporter, luminescence, 6 h. activation, % at 18.7 µM. 0.16% of 350,000 active. AID 588436, 2011; in the data active means activation mostly above about 9.7%, no sharp cut-off; inconclusive means no clear call, values can overlap the other calls; inactive means mostly below about 3.7%
# Bead autofluor = counter-screen for toxin protease inhibitors: compound fluorescence; compound autofluorescence counterscreen, microsphere flow cytometry; stronger effect = higher value; fluorescence intensity (no concentration beside the values); 3.1% of 360,000 active; AID 624483; in the data active means fluorescence intensity above about 16000; inconclusive means no clear call, values can overlap the other calls
# BoNT F protease = BoNT/F light chain protease inhibitors, primary screen, biochemical, flow cytometry, MLPCN library; Multiplex microsphere protease cleavage assay; inhibition, % at 10 µM; 0.22% of 360,000 active; AID 588497, 2011; in the data active means inhibition above about 35%, passing the limit was not always enough; inconclusive means no clear call, values can overlap the other calls
# Anthrax LF prot = Bacillus anthracis LF protease inhibitors, primary screen, biochemical, multiplex microsphere, MLPCN library. 0.12% of 360,000 active. AID 588501, 2011. inhibition, % at 10 µM. Lethal factor (Bacillus anthracis), P15917. multiplex microsphere protease cleavage assay
# BoNT-A LC inh2 = BoNT/A light chain protease inhibitors, primary screen, biochemical, flow cytometry, MLPCN library; inhibition, % at 10 µM; Botulinum neurotoxin type A light chain protease (Clostridium botulinum A str. ATCC 3502); 0.17% of 360,000 active; multiplex microsphere protease substrate cleavage
# BJeLR viability = MLPCN primary cell-based screen for lethality selective to Ras in HRASV12 cells. BJeLR (HRASV12) viability, CellTiter-Glo ATP luminescence, 48 h. inhibition, % (test concentration not listed). 0.17% of 300,000 active. AID 1554, 2009; in the data active means inhibition above about 50%; inconclusive means no clear call, values can overlap the other calls
# Hits are given with their value; 0 = inactive; ? = inconclusive; - = no result shown. Unless noted, no stated cut-off is given here; in the data, active means inhibition above about 30%; inconclusive means no clear call, values can overlap the other calls; inactive means below that.
SMILES,Vc quorum ag,Bead autofluor,BoNT F protease,Anthrax LF prot,BoNT-A LC inh2,BJeLR viability
CN1/C(=C/C2CC(=O)NC2=O)C(C)(C)c2ccccc21 (stereo not drawn),0,19664,0,0,0,-
COC(=O)Cc1c(C)nc2nc(-c3ccc(OC)cc3)[nH]n2c1=O,0,22942,0,0,0,0
O=C(Nc1nc2ccsc2c(=O)s1)C1CCC1,0,0,0,0,0,0
CC(NC(=O)c1ccccc1F)c1nnc(SCC(=O)Nc2nccs2)n1C (stereo not drawn),0,0,0,0,0,0
CCOC(=O)COc1ccc(S(=O)(=O)Nc2ccc(C)cc2)cc1,0,20911,0,0,?,0
COc1ccc(CNCCNC(=O)c2nonc2N)cc1OC,0,?,?,0,0,0
Cc1noc(C)c1C(=O)N1CCN(CCc2ccccc2)CC1,0,24658,0,0,?,0
COc1cccc(CNC(=O)c2cc(S(=O)(=O)N3CCCCC3)ccc2C)c1,0,0,0,0,0,-
COc1ccc(-c2ccnc3nc(N4CCOCC4)nn23)cc1,0,0,0,0,0,0
Cc1cc(=O)oc2cc(OC(=O)CCN3C(=O)c4ccccc4C3=O)ccc12,0,22230,0,0,0,0
O=C(c1cc(-c2ccc(Cl)c(Cl)c2)on1)N1CCCCC1,0,0,0,0,0,0
CCCCn1cnc2cc(NCc3ccncc3)ccc21,0,19414,0,0,0,0
O=C1C2C3C=CC(C3)C2C(=O)N1c1cccc(N2C(=O)C3C4C=CC(C4)C3C2=O)n1 (stereo not drawn),0,22915,0,0,0,0
O=C(c1ccco1)N1CCN(c2ccc(S(=O)(=O)N3CCCC3)cc2)CC1,0,22603,0,0,0,0
Cc1cc(C)n2c(Nc3ccc4c(c3)OCCO4)c(CCc3ccccc3)nc2n1,-,0,0,0,0,-
CCOc1cccc(=O)c2c(C)n(Cc3ccco3)c(C)c12,0,22022,0,0,0,0
CN1CCNC(=O)C1CC(=O)O (stereo not drawn),0,22031,0,0,?,0
COc1ccc(NC(=O)c2cccnc2Nc2ccccc2)cc1,0,23086,0,0,0,0
Nc1ccn([C@@H]2O[C@H](C(=O)N3CCCN(Cc4ccccc4F)CC3)[C@@H](O)[C@H]2O)c(=O)n1,-,0,0,0,0,-
Cn1c(N)c(C(=O)Nc2ccc3ccccc3c2)sc1=S,0,21788,0,0,?,0
Cc1ccc(S(=O)(=O)N2CCC(C(=O)NCc3ccncc3)CC2)cc1,0,21375,0,0,0,0
CCOC(=O)c1c(C)n(CC(COC(C)=O)OC(C)=O)c2ccc(OC(C)=O)cc12 (stereo not drawn),0,16360,0,0,0,0
CCOc1ccc(C2C(C#N)=C(C)NC3=C2C(=O)c2ccccc23)cc1 (stereo not drawn),0,22424,0,0,0,0
CCOc1ccc(CN(C)C(=O)c2cccc(S(=O)(=O)Nc3ccccc3OC)c2)cc1OC,0,0,0,0,0,-
CCCS(=O)(=O)NC(=O)C1(C)CCN(C(=O)c2ccc(OC)cc2)C1 (stereo not drawn),0,0,0,0,0,-
SMILES,Vc quorum ag,Bead autofluor,BoNT F protease,Anthrax LF prot,BoNT-A LC inh2,BJeLR viability
COc1ccc(NC(=O)c2ccccc2NC(=O)NC2CCCCC2)cc1,0,23203,0,0,0,0
CC(CC(=O)NCc1ccccc1)C1CCCO1 (stereo not drawn),0,19114,0,0,0,0
CCCCNS(=O)(=O)c1ccc(OCC(=O)OC)cc1,0,0,0,0,0,0
O=C1/C(=C\c2ccccn2)SC(=S)N1Nc1ncc(C(F)(F)F)cc1Cl,0,22887,0,0,0,0
O=C(Nc1cccc(/C=C/c2ccccn2)c1)c1ccc(-n2cncn2)c([N+](=O)[O-])c1,0,0,0,0,0,0
COc1ccc(CN(C(=O)CN2C(=O)COc3ccccc32)C2CCCC2)c(OC)c1,0,21877,0,0,0,0

# High-throughput results (PubChem)
